# According to the supplement of paper PMC11732987, “Enantioselective OTUD7B fragment discovery through chemoproteomics screening and high-throughput optimisation” (Communications Chemistry, 2025):
# Unmarked numbers belong to inactive results.
# Tests used:
# Assay in all cases: log2 ratio of Biotin-Ahx-Ub-VS probe labelling (fragment/DMSO); higher = less target engagement (more negative = stronger competition), active = hit call of the paper (q ≤ 0.05, log2 ratio ≤ -1)
# Conditions in all cases: compound concentration: 200 uM; treatment time: 3 h
# USP19 = molecular target: T1, USP19 (UniProt O94966)
# T1 sequence (whole entry): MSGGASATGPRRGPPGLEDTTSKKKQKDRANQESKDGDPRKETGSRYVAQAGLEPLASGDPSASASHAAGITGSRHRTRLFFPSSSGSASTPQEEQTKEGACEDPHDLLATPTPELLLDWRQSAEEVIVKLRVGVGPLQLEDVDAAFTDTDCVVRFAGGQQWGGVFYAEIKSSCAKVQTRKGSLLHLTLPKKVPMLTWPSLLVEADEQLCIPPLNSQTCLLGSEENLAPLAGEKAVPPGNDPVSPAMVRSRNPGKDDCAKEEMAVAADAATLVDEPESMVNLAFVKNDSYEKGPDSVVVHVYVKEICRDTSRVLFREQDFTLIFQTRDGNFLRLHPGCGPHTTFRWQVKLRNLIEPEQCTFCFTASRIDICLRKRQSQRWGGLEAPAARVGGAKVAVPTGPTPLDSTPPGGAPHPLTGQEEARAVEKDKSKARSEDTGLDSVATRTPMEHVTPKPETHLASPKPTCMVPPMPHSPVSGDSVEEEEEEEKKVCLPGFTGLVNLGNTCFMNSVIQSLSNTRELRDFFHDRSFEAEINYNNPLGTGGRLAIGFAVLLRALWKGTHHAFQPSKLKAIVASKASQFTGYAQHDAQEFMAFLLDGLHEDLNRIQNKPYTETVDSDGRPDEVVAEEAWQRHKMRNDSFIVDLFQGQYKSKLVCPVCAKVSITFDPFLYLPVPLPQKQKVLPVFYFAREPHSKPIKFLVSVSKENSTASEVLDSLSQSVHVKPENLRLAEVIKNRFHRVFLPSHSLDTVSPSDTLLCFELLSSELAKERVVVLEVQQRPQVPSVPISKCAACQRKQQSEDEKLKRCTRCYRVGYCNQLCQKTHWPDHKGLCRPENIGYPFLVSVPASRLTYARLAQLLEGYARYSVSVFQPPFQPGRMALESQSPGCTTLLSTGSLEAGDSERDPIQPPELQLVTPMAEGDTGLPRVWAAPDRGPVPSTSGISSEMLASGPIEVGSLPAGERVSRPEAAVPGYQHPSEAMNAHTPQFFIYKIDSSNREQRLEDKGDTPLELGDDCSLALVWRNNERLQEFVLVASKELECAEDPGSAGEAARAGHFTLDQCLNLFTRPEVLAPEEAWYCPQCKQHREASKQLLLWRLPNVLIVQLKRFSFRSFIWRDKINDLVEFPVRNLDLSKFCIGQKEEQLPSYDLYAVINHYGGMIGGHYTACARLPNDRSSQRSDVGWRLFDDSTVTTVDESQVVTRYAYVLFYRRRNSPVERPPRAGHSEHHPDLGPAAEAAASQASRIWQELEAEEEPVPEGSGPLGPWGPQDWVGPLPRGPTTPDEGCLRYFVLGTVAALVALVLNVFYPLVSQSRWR
# Summary of the method: (§1)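 Labelled DUBs from HEK293T lysate were NeutrAvidin-enriched, digested with LysC and trypsin, and run by diaPASEF LC-MS/MS. Before that, each 495 µg sample in Tris/CHAPS/IGEPAL buffer with protease inhibitors was treated in triplicate with fragment at 200 µM or vehicle for 3 h, then with Biotin-Ahx-Ub-VS at 0.5 µM final for 1 h. Values are average log2 ratios of fragment over vehicle by unpaired t-test, based on global-median-normalised Spectronaut label-free quantities from proteins with ≥2 unique peptides.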
# USP24 = USP24 (UniProt Q9UPU5)
# Summary of the method: as §1
# USP25 = molecular target: T2, USP25 (UniProt Q9UHP3)
# T2 sequence (whole entry): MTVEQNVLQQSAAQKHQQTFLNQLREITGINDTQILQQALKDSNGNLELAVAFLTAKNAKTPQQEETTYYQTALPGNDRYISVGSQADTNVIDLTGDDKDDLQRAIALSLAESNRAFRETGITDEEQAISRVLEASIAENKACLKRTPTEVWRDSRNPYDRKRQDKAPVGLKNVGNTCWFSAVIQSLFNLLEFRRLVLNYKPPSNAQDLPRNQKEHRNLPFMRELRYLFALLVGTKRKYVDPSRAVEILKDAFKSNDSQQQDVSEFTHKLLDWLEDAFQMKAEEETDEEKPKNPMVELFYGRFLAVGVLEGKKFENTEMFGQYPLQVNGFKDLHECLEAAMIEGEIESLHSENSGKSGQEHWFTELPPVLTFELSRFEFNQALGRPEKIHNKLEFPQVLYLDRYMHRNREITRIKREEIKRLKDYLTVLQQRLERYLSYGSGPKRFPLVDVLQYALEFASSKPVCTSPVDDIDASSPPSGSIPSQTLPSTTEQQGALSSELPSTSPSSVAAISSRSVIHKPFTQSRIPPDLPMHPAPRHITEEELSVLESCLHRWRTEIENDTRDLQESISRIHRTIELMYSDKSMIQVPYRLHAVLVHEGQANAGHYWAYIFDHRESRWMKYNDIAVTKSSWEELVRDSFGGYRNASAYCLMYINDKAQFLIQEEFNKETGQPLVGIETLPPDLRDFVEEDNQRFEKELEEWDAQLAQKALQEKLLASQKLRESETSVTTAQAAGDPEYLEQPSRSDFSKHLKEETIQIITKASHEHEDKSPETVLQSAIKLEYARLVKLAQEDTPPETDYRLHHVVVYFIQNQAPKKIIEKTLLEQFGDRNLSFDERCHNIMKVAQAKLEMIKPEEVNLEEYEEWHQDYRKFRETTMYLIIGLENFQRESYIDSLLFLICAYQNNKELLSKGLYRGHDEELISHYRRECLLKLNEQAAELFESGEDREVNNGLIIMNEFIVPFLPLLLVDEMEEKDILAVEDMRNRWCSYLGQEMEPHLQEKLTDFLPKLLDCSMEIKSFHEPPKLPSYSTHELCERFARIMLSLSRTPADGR
# Summary of the method: as §1
# USP28 = molecular target: T3, USP28 (UniProt Q96RU2)
# T3 sequence (whole entry): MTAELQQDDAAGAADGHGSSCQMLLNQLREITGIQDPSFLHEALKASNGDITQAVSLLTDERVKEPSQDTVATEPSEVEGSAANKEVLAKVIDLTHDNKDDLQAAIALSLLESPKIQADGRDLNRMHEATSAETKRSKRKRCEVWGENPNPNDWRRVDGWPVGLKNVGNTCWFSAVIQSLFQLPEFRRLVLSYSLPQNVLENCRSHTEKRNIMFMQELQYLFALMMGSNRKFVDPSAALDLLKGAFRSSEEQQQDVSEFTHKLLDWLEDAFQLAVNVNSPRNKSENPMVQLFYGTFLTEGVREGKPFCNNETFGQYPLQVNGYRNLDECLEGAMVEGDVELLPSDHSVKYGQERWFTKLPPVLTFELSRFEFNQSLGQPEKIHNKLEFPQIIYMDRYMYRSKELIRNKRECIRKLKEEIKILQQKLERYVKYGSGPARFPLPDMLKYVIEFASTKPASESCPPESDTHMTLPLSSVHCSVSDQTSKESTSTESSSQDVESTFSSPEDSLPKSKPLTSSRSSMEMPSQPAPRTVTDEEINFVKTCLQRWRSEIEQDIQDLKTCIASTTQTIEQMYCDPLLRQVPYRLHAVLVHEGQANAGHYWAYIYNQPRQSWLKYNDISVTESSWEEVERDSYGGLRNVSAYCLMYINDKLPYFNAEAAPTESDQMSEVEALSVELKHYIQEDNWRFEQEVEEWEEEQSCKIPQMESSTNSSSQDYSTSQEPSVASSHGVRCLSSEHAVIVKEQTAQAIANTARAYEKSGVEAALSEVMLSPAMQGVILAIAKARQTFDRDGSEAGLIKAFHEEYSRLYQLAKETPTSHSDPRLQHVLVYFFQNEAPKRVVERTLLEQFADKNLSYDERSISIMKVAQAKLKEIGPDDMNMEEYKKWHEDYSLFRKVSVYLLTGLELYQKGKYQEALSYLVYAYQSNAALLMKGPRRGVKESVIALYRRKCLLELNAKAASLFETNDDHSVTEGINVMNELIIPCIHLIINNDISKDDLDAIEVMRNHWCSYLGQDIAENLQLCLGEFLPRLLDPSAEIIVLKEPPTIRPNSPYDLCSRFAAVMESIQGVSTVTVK
# Summary of the method: as §1
# Sequence of USP24 (Q9UPU5 whole entry): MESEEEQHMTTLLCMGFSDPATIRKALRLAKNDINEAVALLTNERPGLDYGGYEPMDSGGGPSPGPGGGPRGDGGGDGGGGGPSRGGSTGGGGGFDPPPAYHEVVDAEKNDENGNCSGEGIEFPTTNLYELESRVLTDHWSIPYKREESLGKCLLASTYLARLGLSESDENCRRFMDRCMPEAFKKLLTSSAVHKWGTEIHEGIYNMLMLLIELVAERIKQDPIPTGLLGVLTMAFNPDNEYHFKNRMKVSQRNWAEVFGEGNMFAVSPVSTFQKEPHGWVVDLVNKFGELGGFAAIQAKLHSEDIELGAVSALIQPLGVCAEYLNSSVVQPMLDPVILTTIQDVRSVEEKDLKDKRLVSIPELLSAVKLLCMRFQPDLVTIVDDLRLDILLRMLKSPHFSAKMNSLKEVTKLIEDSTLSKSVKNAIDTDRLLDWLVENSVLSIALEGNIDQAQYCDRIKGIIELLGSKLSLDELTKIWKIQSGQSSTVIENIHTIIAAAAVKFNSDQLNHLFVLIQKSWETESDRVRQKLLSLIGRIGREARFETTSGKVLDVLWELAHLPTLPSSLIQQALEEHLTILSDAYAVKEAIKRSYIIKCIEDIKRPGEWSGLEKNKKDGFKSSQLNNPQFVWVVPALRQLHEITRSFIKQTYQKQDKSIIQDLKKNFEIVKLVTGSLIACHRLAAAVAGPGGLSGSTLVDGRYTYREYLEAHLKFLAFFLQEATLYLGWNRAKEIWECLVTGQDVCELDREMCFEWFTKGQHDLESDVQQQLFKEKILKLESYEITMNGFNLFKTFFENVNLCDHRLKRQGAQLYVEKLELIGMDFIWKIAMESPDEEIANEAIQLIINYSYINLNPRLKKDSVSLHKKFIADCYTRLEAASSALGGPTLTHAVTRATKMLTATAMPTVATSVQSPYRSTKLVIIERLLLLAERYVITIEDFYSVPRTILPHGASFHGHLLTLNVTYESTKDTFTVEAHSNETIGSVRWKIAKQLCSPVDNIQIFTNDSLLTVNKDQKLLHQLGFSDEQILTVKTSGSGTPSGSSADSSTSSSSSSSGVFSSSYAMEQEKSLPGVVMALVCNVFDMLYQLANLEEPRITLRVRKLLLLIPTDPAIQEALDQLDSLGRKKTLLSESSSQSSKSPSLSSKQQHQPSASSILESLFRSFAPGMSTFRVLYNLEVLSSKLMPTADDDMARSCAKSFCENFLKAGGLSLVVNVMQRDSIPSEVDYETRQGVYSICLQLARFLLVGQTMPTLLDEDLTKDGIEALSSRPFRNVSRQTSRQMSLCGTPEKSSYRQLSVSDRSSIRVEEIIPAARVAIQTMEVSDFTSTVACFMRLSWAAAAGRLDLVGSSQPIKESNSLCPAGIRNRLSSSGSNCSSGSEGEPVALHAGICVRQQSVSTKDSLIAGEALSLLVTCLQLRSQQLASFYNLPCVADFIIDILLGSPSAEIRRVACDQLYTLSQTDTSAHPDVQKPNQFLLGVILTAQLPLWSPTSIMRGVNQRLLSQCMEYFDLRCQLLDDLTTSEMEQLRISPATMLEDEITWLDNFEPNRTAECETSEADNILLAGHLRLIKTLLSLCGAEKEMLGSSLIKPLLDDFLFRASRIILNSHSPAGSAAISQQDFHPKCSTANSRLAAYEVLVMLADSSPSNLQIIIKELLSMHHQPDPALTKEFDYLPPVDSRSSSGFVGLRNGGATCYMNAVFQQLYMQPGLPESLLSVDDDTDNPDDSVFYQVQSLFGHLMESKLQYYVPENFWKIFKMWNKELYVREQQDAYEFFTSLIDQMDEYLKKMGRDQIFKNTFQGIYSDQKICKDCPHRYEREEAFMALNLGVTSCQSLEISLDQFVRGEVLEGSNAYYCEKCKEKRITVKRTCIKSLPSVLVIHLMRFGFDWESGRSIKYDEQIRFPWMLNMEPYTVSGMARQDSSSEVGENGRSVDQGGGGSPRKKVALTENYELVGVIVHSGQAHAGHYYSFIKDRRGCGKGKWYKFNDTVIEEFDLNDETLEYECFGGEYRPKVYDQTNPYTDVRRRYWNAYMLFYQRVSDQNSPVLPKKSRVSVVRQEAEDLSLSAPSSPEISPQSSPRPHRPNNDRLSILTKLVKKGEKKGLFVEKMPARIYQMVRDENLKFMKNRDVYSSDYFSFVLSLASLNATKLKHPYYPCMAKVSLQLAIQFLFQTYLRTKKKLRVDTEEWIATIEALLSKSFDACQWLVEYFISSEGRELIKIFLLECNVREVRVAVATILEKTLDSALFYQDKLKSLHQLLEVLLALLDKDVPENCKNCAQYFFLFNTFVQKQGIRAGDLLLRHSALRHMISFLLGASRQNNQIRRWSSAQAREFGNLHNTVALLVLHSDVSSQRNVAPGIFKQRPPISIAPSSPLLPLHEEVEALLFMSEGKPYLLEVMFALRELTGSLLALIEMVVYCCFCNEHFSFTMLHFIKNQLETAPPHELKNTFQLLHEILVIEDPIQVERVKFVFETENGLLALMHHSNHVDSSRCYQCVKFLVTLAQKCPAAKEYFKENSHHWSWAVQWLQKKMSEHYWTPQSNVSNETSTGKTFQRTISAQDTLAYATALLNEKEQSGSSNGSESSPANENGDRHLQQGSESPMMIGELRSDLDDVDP
compound,measurement,setting,value
O=C(CCl)Nc1cc2c(cc1Cl)OCCO2,log2 ratio of Biotin-Ahx-Ub-VS probe labelling,USP19,0.00638
same,log2 ratio of Biotin-Ahx-Ub-VS probe labelling,USP24,-0.0527
same,log2 ratio of Biotin-Ahx-Ub-VS probe labelling,USP25,-1.52 (active)
same,log2 ratio of Biotin-Ahx-Ub-VS probe labelling,USP28,-1.81 (active)
